# MCF10A rereplic – induces DNA re-replication in MCF 10a normal breast cells | MCF 10A DNA re-replication, Hoechst nuclear intensity, 48 h | Potency, µM (doses to about 46.1 µM), for inactives: at the highest dose activity, positive = re-replication, actives largely listed as activators | actives 2.9% (n = 350,000) | AID 624296; further: % of control where 0% means no effect; nearly all actives have a fitted effect of over 50% in size
# TSG101-PTAP inh – blocks PTAP/TSG101 interaction to inhibit HIV-1 budding. Potency, µM (series often up to 115 µM), for the others: at the highest dose activity change, negative = inhibition, hits mostly inhibitors. Q99816. Fluorescence polarization, FITC-PTAP peptide / Tsg101 binding. 340,000 tested, under 10 active; active means well fitted inhibition curve with a large enough effect in the main read-out, with a control signal flat, not every such curve was filed as active; inconclusive means small, poorly fitted or top-dose-only effect, or effect the other way, or a change in a side signal; inactive means no such curve, though single readings can be large or run the other way; further: % of control where 0% means no effect
# Target sequence (Q99816 whole entry, looked up): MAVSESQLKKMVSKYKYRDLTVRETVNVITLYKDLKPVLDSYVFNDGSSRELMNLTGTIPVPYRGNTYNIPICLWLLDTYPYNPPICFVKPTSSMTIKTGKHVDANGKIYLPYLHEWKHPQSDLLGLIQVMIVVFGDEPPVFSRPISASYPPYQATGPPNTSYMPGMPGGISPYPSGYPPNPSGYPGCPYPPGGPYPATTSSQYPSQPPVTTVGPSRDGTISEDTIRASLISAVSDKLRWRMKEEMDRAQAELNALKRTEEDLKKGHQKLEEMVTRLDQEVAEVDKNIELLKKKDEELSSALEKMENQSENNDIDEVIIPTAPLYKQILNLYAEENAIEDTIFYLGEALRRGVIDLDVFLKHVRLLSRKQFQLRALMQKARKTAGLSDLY
#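 Fluorescence anisotropy tracks displacement of a FITC-tagged PTAP peptide (50 nM) from the Tsg101 binding domain (10 uM), following a 20 min room-temperature incubation at pH 7.5.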
# KB-V1 cytotox – KB-V1 MDR subline cytotoxicity; KB-V1 MDR cells viability, CellTiter-Glo, 72 h; Potency, µM (doses to about 46.1 µM), hits mostly cytotoxic; actives 3.4% (n = 400,000); further: on the % scale 0 is the no-effect control and ±100 the full control effect; nearly all actives have a fitted effect of over 60% in size
#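 Drug-selected KB-V1 cells, grown in DMEM lacking phenol red with 10% FBS, receive compound titrations; after three days at 37 degrees C, surviving cell ATP is quantified by CellTiter-Glo luminescence and responses normalized and curve-fitted.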
# KB-3-1 cytotox – KB-3-1 parental cell cytotoxicity | KB-3-1 viability, CellTiter-Glo ATP luminescence, 72 h | actives 1.4% (n = 400,000) | Potency, µM (series often up to 46.1 µM), hits mostly cytotoxic; further: on the % scale 0 is the no-effect control and ±100 the full control effect; nearly all actives have a fitted effect of over 60% in size
#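 Cytotoxicity measured as CellTiter-Glo luminescence after 72 h at 37 C. Compound titrations were pinned onto drug-naive KB-3-1 parental adenocarcinoma cells grown in DMEM with 10% FBS, and normalized data fitted to concentration-response curves.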
# SW480 rerep – induces DNA re-replication in SW480 colon adenocarcinoma cells; actives 1.8% (n = 340,000); SW480 DNA re-replication, Hoechst DNA content imaging, 48 h; Potency, µM (titrated, usually from 46.1 µM), inactives show at the top dose re-replication activation, hits mostly activators; further: % of control where 0% means no effect; nearly all actives have a fitted effect of over 55% in size
#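 Image-based DNA-content assay: after two days of treatment, nuclei were labelled with the DNA dye Hoechst and imaged, and hits were compounds raising the count of nuclei showing high fluorescence intensity.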
# PINK1 expr mod – modulators of PINK1 expression | AID 624263 | Potency, µM (doses to about 76.6 µM), for the others: top-dose activation (PINK1 increase), most hits filed as activators | actives 0.2% (n = 410,000) | PINK1 immunofluorescence, high-content cytometry, 24 h; active means well fitted activation curve with a large enough effect; inconclusive means small, poorly fitted or top-dose-only effect; cell line not stated here; further: % of control where 0% means no effect; nearly all actives have a fitted effect of over 65% in size
#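 Measures PINK1 amount and localization on or inside mitochondria by immunofluorescence. Stable cells get compounds at 5 concentrations for 24 hours before fixation and staining; CCCP controls included.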
# * marks the source's active call; other numbers are inactive results; i = inactive; u = inconclusive; x = no result given; [ ] = another dose, or the depositor's remark. A selection: hits, their analogues and other compounds. The true share with any hit is near 6.8%. Unless noted, the call rests on the fitted dose curve; in most records, active means well fitted curve in the direction sought with a large enough effect; inconclusive means small, poorly fitted or top-dose-only effect, or another doubt; inactive means no such curve, though single readings can be large; an effect the other way counts as inactive or inconclusive. Potency means the concentration at half of the fitted maximal effect.
SMILES,MCF10A rereplic,TSG101-PTAP inh,KB-V1 cytotox,KB-3-1 cytotox,SW480 rerep,PINK1 expr mod
CCOc1ccccc1NC(=O)c1nc(S(=O)(=O)Cc2ccccc2)ncc1Cl,4.1µM*,-3%,u,u,27%,-1%
Nc1ccc(CC(N)c2csc(Nc3nncc4ccccc34)n2)cc1 (stereo not given),x,x,23µM*,u,x,-1%
COc1ccccc1Cc1c(-c2ccc(Cl)cc2)nc2c(C)cc(Br)cn12,x,x,u,16µM*,x,1%
COC1CCC2(C)C(=CCC3C4CC(O)CC4(C)CCC32)C1 (stereo not given),12%,0%,18µM*,i,-2%,12%
Cc1cc(NC(=O)CSc2nccn2-c2cccc(C)c2C)no1,u,0%,10µM*,u,u,3%
CN(C)c1ccc(NC(=O)CN2CCN(CC(=O)Nc3ccc(Br)cc3)CC2)cc1,x,x,i,i,x,0%
CCOc1ccc(S(=O)(=O)NCCC(=O)N2CCN(Cc3ccccc3)CC2)cc1,10%,1%,u,i,0%,-1%
COc1cccc(Cc2nc3ccccc3nc2SCC(=O)N2CCCc3ccccc32)c1,x,x,i,i,x,0%
Cc1ccc(NC2=CC(=O)CC(c3ccccc3)C2)cc1 (stereo not given),8.2µM*,-3%,u,u,21µM*,1%
CCOC(=O)N1CCN(C(=O)CCc2ccc(S(=O)(=O)NCCc3ccccc3)cc2)CC1,1%,-3%,16µM*,i,-8%,-8%[38.3 µM]
O=C(CSC1=Nc2ccccc2N=C(c2ccc(F)cc2)C1)NCc1ccc(Cl)cc1,x,x,i,i,x,3%
COc1ccc(/C=C/C(=O)N2CCNC(=O)C2)c(OC)c1,1µM*,-6%,i,i,8%,1%
COc1cc(NC(=O)c2cccs2)c(OC)cc1NC(=O)CCC(=O)Nc1ccc(C)cc1,21µM*,-4%,u,i,u,6%
CC1Oc2ccccc2N(CC(=O)Nc2ccc3c(c2)OCCO3)C1=O (stereo not given),-2%,3%,16µM*,i,-6%,-3%[38.3 µM]
CCCOC(=O)CSC1=C(C#N)C(c2ccccc2OCC)C(C#N)C(=O)N1 (stereo not given),3%,-7%,i,i,-3%,4%
CCOC(=O)c1sc(NC(=O)CSc2nc(C)cc(C)c2C#N)c(C#N)c1C,2µM*,-2%,i,i,-3%,2%
Cc1ccc(-n2c(C)cc(C(=O)COc3cccnc3[N+](=O)[O-])c2C)cc1,21µM*,-1%,i,i,u,5%
COc1cccc(Cn2c(=O)n(-c3ccccc3C)c(=O)c3c2c2cc(C)ccc2n3C)c1,x,x,i,u,x,3%
CC(C)C[C@H](NC(=O)c1nc[nH]c1C(=O)NC1CCN(C(=O)OC(C)(C)C)CC1)C(=O)OCc1ccccc1,u,x,u,u,10%,-2%
O=C(NNC(=O)c1ccccc1O)c1ccc(NS(=O)(=O)c2ccc(F)cc2)cc1,11%,-1%,u,u,u,6%
Cc1ccc([C@H]2C[C@@H](n3cc(-c4ccc(F)cc4)nn3)[C@H](O)CN2C(=O)C2CCCCC2)cc1,x,x,9.2µM*,u,x,0%
CCOC(=O)CC(NC(=O)CCc1c(C)nc2c(c1C)c(=O)n(C)c(=O)n2C)c1ccc(OCC)c(OC)c1 (stereo not given),x,x,i,u,x,1%
CCN(CC)C1CCN(Cc2cn[nH]c2-c2ccc(OC)c(F)c2)C1 (stereo not given),2%,-7%,i,i,4.1µM*,1%
Cc1ccc(C(=O)c2cc([N+](=O)[O-])ccc2N2CCOCC2)c(C)c1,0.92µM*,3%,0.58µM*,1µM*,0.13µM*,6%
CCOc1ccc(CCNC(=O)c2c3c(nc4ccccc24)C(=O)N(C2CCCCC2)C3)cc1,x,x,i,i,x,0%
SMILES,MCF10A rereplic,TSG101-PTAP inh,KB-V1 cytotox,KB-3-1 cytotox,SW480 rerep,PINK1 expr mod
COC(=O)CN1C(=O)S/C(=C/c2ccc(N3CCCCC3)o2)C1=O,u,u,i,i,u,8.9µM*
CCOc1cccc(CC(=O)N2CCc3c([nH]c4ccccc34)C2c2ccccc2)c1OCC (stereo not given),x,x,x,x,x,0%
CC1Oc2ccccc2N(CC(=O)Nc2ccc3c(c2)OCO3)C1=O (stereo not given),3%,-4%,21µM*,i,-8%,0%[38.3 µM]
CCc1ccc(-c2nc(CSCC(=O)N3CCN(c4ccccn4)CC3)c(C)o2)cc1,50%[0.0737 µM],-6%,18µM*,u,3%,2%
O=C(NCC1CCCO1)c1ccc(CS(=O)(=O)c2ccc(Br)cc2)o1 (stereo not given),0%,-1%,i,i,-2%,0%
CCN(CC)c1ccc(NS(=O)(=O)c2cc(-c3onc(C)c3C)ccc2OC)c(C)c1,x,x,x,x,x,4%
CC(O)CN(CC(C)O)c1ccc2c(c1)Cc1cc([N+](=O)[O-])ccc1-2 (stereo not given),12µM*,17%,i,i,8.2µM*,9%
O=C(NCCc1c[nH]c2ccccc12)C(=O)NCC1OCCCN1S(=O)(=O)c1ccc(F)cc1 (stereo not given),15%,-1%,u,i,u,-1%
COc1ccc(C(=O)N2CC(=O)Nc3ccc(F)cc3C2c2ccc(F)cc2)c(OC)c1 (stereo not given),x,x,i,i,x,-1%
COc1ccc(-c2noc(C3CC(=O)N(c4ccc(C)c(F)c4)C3)n2)c(OC)c1 (stereo not given),x,x,i,i,x,3%
CC(=O)c1ccccc1-c1ccc2c(c1)CC(CNC(=O)Cc1c[nH]c3ccccc13)O2 (stereo not given),x,x,x,x,x,-1%
Cc1ccc2c(c1)N(C)/C(=C/c1cccc[n+]1C)S2,u,-3%,i,0.92µM*,u,u
CCOC(=O)c1ccc(S(=O)(=O)Nc2ccccc2-c2nnn(CC)n2)cc1,4%,-2%,16µM*,i,1%,1%
O=C(CSc1cn(CCNC(=O)c2c(F)cccc2F)c2ccccc12)Nc1ccc(F)cc1,x,x,i,i,x,6%
Cc1ccc(Nc2nc(-c3ccccc3)nc3ccccc23)cc1,x,x,u,i,x,u

# Assay outcomes (PubChem BioAssay)
